POLK inh – blocks human DNA polymerase kappa activity; purified Pol kappa, fluorescent DNA synthesis assay, 10 min; Potency, µM (doses to about 107 µM), actives largely listed as inhibitors; actives 0.53% (n = 400,000); AID 588579
Target sequence (Q9UBT6 whole entry, looked up): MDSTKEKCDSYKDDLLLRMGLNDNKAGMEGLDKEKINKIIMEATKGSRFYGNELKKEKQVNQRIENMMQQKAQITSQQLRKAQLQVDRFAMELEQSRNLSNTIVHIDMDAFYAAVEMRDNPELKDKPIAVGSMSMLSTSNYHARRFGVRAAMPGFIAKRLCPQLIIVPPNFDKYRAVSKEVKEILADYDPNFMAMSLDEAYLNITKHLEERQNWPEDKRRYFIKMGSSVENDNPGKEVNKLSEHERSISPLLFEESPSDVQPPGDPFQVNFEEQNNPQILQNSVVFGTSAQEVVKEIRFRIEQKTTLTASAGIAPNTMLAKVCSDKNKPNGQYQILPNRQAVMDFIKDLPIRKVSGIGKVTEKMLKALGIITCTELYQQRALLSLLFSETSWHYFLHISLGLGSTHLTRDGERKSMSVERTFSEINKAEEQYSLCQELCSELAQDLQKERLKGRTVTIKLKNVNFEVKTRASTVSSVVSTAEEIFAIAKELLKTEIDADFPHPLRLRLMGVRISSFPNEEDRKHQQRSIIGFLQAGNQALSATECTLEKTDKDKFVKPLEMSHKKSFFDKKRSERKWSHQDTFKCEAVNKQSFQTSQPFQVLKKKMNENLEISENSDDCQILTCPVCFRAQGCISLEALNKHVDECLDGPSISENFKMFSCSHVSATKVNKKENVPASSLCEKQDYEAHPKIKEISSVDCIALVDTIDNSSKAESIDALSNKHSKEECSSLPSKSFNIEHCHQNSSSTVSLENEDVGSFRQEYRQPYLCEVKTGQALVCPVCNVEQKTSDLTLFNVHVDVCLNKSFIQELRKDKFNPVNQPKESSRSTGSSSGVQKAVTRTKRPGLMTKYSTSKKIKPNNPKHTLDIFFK
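Readout: fluorescence, taken kinetically at 0 and 10 min. Conditions: 10 nM Pol kappa, 15 min RT compound preincubation, 50 nM substrate final. Controls: enzyme-free buffer wells.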
PI4K2A block – inhibitors of human PI4K2A; purified PI4K2A, ADP-Glo luminescence, 1 h; hits give low values; actives 0.13% (n = 420,000); activity change, negative = inhibition, % at 76.9 µM; Q9BTU6; AID 1346378; in the data active = activity change below about -50%; inconclusive = mostly about -30% to -49%
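In this quantitative HTS, ADP production by PI4K2A was quantified luminescently after 1 h at ambient temperature; 100 microM adenosine served as plate-quality control.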
PI5P4K alpha inh – inhibitors of human PI5P4K alpha; P48426; PI5P4Kalpha enzyme, ADP-Glo luminescence, 60 min; hits give low values; max response, %; actives 1.2% (n = 330,000); AID 652105; active = max response of -50% or lower; inconclusive = between -30% and -50%; inactive = -30% or higher; also: value at the top dose of about 77 µM
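Compounds were pin-transferred onto PI5P4Kalpha and substrate in HEPES pH 7.4 buffer with EGTA, CHAPS and 5% DMSO. ATP (5 microM final) started the reaction, which ran 60 minutes at room temperature before ADP-Glo detection.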
POLI inh – DNA polymerase iota (human) inhibition. Q9UNA4. Pol iota fluorescent replication assay, 10 min. Potency, µM (top dose mostly 115 µM), actives largely listed as inhibitors. actives 1% (n = 390,000). AID 588590
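Pol iota at 10 nM preincubated 15 min with compounds at room temperature; reaction started with fluorescent substrate, 50 nM final. Fluorescence read kinetically at 0 and 10 min; buffer-only wells as negative control.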
POLH inh – DNA polymerase eta (human) inhibition | AID 588591 | actives 1.2% (n = 390,000) | Potency, µM (series often up to 114 µM), most hits filed as inhibitors | recombinant Pol eta, fluorescent DNA replication assay
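Fluorescent replication assay: 50 nM final substrate added after a 15 min room-temperature compound preincubation with 10 nM enzyme. Signal taken at 0 min and again at 10 min.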
Pol beta inh – DNA polymerase beta (human) inhibition | P06746 | Pol beta primer extension/strand displacement, fluorescence kinetic | Potency, µM (highest dose often 114 µM), most hits filed as inhibitors | actives 1.3% (n = 340,000)
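Pol beta (10 nM) and compounds were preincubated 15 min at room temperature, then 50 nM substrate (final) started primer extension/strand displacement. Reads were taken at 0 and 10 min; concentration-response data were fitted to a four-parameter Hill equation.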
Each line names hits and unclear results; the compound was inactive in the other large screens. Rows were chosen to be rich in hits. Some 2.8% of all compounds tested hit in one or more screens of this group. Unless noted, calls follow the shape of the dose curve; as a rule, active = well fitted inhibition curve with a large enough effect; inconclusive = small, poorly fitted or top-dose-only effect, or another doubt; inactive = no such curve, though single readings can be large or run the other way.

C/C=C/C(=O)Nc1cccc(C2=NOC3(C2)C[C@H](C(N)=O)N(C(=O)/C=C/C)C3)c1 (stereo partly drawn)	none
O=c1oc2ccccc2c2c1C1O[C@](c3ccsc3)(Cc3ccccc31)O2	Pol beta inh 11µM (no result: POLK inh, PI4K2A block, PI5P4K alpha inh, POLI inh, POLH inh)
O=c1cc(-c2cc(O)c(O)c([C@@H]3O[C@H](CO)[C@@H](O)[C@H](O)[C@H]3O)c2)oc2cc(O[C@@H]3O[C@H](CO)[C@@H](O)[C@H](O)[C@H]3O)cc(O)c12	none (no result: PI4K2A block, PI5P4K alpha inh, POLI inh, POLH inh, Pol beta inh)
CC(=O)c1ccc(NC(=O)Cn2c(=O)nc(-c3ccccc3)c3ccccc32)cc1	POLI inh 70.8µM (no result: PI5P4K alpha inh)
O=C(CCS(=O)(=O)c1nc(-c2cccs2)cc(C(F)(F)F)n1)Nc1cc(Br)ccc1O	POLI inh inconclusive (no result: PI5P4K alpha inh)
O=C(CCCCn1ccc(=O)[nH]c1=O)Nc1ccc(O)c(C(=O)O)c1	none (no result: Pol beta inh)
CCSc1nc2n(n1)C(c1ccc(Cl)cc1Cl)C(C(=O)Nc1ccccc1C)=C(C)N2 (stereo not drawn)	none (no result: PI5P4K alpha inh)
COc1ccc(/C=N/NC(=O)c2ccc(-n3cnnn3)cc2)cc1	none (no result: Pol beta inh)
COc1cccc(-c2n[nH]c(=S)n2Cc2ccco2)c1	PI4K2A block inconclusive, PI5P4K alpha inh inconclusive, POLI inh inconclusive, POLH inh 35µM, Pol beta inh inconclusive
O=C(NC(=S)Nc1ccccc1)c1ccc(-c2ccccc2)cc1	none
O=[N+]([O-])c1ccc2c(c1)-c1ccccc1C2O (stereo not drawn)	PI5P4K alpha inh -69.1 (no result: POLK inh, POLI inh, Pol beta inh)
O=C(O)c1ccc2c(c1)C1C=CCC1C(c1ccncc1)N2 (stereo not drawn)	POLH inh inconclusive, Pol beta inh inconclusive
O=C(Nc1ccc([N+](=O)[O-])cc1O)Nc1ccccc1Br	none (no result: PI4K2A block, PI5P4K alpha inh, POLI inh, POLH inh, Pol beta inh)
Cc1cc[n+](CC(=O)c2ccc(F)cc2)cc1	POLI inh inconclusive (no result: PI4K2A block, PI5P4K alpha inh, POLH inh, Pol beta inh)
OCC(CO)(CO)N=Cc1c(O)ccc2ccccc12	POLI inh inconclusive (no result: PI5P4K alpha inh)
Cc1cc(C)n(/N=C/c2ccco2)c(=O)c1C#N	POLI inh inconclusive, Pol beta inh 39.8µM
CCSc1nc2n(n1)C(c1ccc(CC)cc1)C(C(=O)Nc1ccccc1OC)=C(C)N2 (stereo not drawn)	none (no result: PI5P4K alpha inh)
C#CCOCCOCCOCCNc1nc(N2CCN(C(=O)Cn3cc(CCO)nn3)CC2)nc(N2CCN(C(=O)[C@H]([C@@H](C)CC)n3cc(CCCN=C(N)N)nn3)CC2)n1	none (no result: Pol beta inh)
COc1cc2c(cc1/C=C1/NC(=O)N(CC(=O)Nc3ccccc3)C1=O)OCO2	none
Cc1ccc(N2C(=O)N3[C@H](c4ccc(F)cc4)[C@@H]4C(=O)N(C5CCCCC5)C(=O)[C@@H]4[C@]3(C)C2=O)cc1	PI5P4K alpha inh -65, Pol beta inh inconclusive
O=[N+]([O-])c1ccc(O)c(C=Nc2ccc3nc(-c4ccccc4)[nH]c3c2)c1	PI5P4K alpha inh inconclusive, POLH inh inconclusive, Pol beta inh 28µM
O=C(c1cc(-c2ccco2)nn1-c1cccc(Cl)c1)N1CCCCC1	POLK inh inconclusive, PI5P4K alpha inh -81.6, POLI inh inconclusive, POLH inh 17.8µM, Pol beta inh inconclusive
CCC[C@H]1COCCS(=O)(=O)N1Cc1cccc(F)c1	none (no result: PI4K2A block, PI5P4K alpha inh, POLH inh, Pol beta inh)
CC(C)CC(=O)Nc1nnc(S(=O)(=O)N(CC(C)C)c2ccccc2)s1	none (no result: PI5P4K alpha inh)
NC(=S)NNc1c(F)c(F)c(F)c(F)c1F	PI5P4K alpha inh -54
O=C(c1ccc(Cl)cc1)c1c[nH]c(C(=O)C(Cl)(Cl)Cl)c1	POLH inh 20µM
Cn1ccc2cc(S(=O)(=O)N3CCCC(C(=O)NCc4ccc(F)cc4)C3)ccc21 (stereo not drawn)	none (no result: PI5P4K alpha inh)
O=C(COc1ccc2ccccc2c1)Nc1ccc(Cc2ccncc2)cc1	POLI inh 25.1µM, POLH inh inconclusive, Pol beta inh inconclusive (no result: PI5P4K alpha inh)
CCc1ccc2c(c1)cc(CN(C(=S)Nc1cccc(C)c1)C1CC1)c1nnnn12	POLI inh 100µM (no result: PI5P4K alpha inh)
CC(=O)n1cc(/C=N/NC(=O)c2sc(C)nc2C)c2ccccc21	POLK inh inconclusive, POLI inh 11µM, Pol beta inh 18µM
Cc1oc(/N=C/c2ccccc2)c(C#N)c1C	none
Cc1ccc(NC(=O)NNC(=O)COc2ccc3ccccc3c2)cc1	POLI inh inconclusive, Pol beta inh 79.4µM
Cc1ccc(C)c(NC(=O)C(CC(C)C)N2Cc3ccccc3C2=O)c1 (stereo not drawn)	none (no result: PI5P4K alpha inh)

High-throughput results (PubChem BioAssay)
